In all, about 33,000 sequences were measured (“E-score (-0.5 to 0.5)”: median about -0.043, highest 2% from about 0.37 on). What follows is part of a selection rich in the highest values, with near analogues and random picks from the rest.
target: T1, Upc2 (UniProt Q12151); experiment: PBM E-score (8-mer binding enrichment) (E-score (-0.5 to 0.5)); higher = stronger / more preferred TF binding; details: protein concentration: 200 nM; construct: GST-full length
T1 sequence: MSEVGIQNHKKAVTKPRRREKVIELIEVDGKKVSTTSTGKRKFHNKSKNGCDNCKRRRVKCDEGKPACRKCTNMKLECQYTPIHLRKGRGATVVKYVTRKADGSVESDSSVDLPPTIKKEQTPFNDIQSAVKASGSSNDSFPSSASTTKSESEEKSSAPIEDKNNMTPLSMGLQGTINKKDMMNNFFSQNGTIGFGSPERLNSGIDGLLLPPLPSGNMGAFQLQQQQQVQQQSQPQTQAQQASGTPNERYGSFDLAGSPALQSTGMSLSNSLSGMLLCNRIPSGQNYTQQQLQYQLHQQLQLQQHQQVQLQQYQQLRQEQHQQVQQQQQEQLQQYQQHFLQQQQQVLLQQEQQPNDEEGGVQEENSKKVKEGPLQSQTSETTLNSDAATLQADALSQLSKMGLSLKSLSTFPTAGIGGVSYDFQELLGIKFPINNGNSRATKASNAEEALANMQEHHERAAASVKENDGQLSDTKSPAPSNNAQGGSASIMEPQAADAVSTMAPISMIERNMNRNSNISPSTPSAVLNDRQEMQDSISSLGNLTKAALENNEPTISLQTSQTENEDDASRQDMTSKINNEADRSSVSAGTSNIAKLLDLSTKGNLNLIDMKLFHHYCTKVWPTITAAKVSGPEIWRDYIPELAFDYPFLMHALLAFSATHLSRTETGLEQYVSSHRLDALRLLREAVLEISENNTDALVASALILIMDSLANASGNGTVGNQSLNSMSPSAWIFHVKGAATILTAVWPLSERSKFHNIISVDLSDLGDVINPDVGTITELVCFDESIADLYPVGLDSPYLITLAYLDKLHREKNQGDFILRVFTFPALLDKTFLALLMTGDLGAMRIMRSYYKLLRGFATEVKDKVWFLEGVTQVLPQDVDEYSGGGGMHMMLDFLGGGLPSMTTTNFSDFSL
In short: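 Bound GST-tagged yeast transcription factors, applied at about 100-200 nM to double-stranded universal all-10-mer Agilent arrays, were detected with fluorescent anti-GST. Scans were normalised with masliner. A modified Wilcoxon-Mann-Whitney statistic, the E-score, was assigned to each ungapped eight-base word pooled with its reverse complement by the Universal PBM Analysis Suite.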

| Sequence | PBM E-score |
| --- | --- |
| CCGATGGA | 0.109 |
| CACACACC | 0.0034 |
| CTGACGTA | 0.164 |
| ACGATCGC | 0.352 |
| AGCGTTTA | 0.363 |
| ACCGTAAT | 0.0464 |
| GAACGAAA | 0.416 |
| AGCGTACC | 0.212 |
| ATGAACGG | 0.261 |
| CTTCCACC | -0.173 |
| GTGAACAA | 0.128 |
| CGGTCGTC | 0.0119 |
| ACCGGCCC | 0.0253 |
| ATCAGACG | 0.0965 |
| GCCCTTTA | -0.0758 |
| CTATGGAA | -0.161 |
| AGTACCCA | -0.131 |
| CGTATATC | 0.454 |
| ACATTCGA | 0.0307 |
| AGTTGGCA | 0.0278 |

| Sequence | PBM E-score |
| --- | --- |
| CAGGACGG | -0.164 |
| CCGTTTTA | 0.118 |
| GTCGCTAA | 0.271 |
| AACGAATA | 0.381 |
| ACCAAACA | 0.208 |
| ACGTTTTG | -0.0436 |
| AGTTCGTC | 0.0871 |
| CGTCGTCC | -0.154 |
| CACGAGTA | 0.126 |
| ACGTACAA | 0.309 |
| ATCCACCC | -0.179 |
| GGACCTAC | 0.0699 |
| CCGTTTAC | 0.451 |
| TGTACGAA | 0.479 |
| GCCCCAGA | -0.09 |
| ACTCTTAG | -0.149 |
| CACGAGAC | 0.0139 |
| AAACGATG | 0.458 |
| GGTTCGAA | 0.0921 |
| GATACGCC | 0.189 |

| Sequence | PBM E-score |
| --- | --- |
| AGAGTGCC | -0.209 |
| ACACGAAA | 0.197 |
| TACAGCAA | 0.138 |
| ACGTACCC | 0.203 |
| GGTTCAGA | -0.186 |
| CGACTTTC | 0.0358 |
| AAACATCG | -0.033 |
| CCAAGAAG | -0.227 |
| AACATACC | 0.16 |
| CAACGACC | 0.221 |
| AACCATAA | -0.0292 |
| CGTTTAAC | 0.473 |
| GGCGGGTA | -0.00895 |
| AATACCGC | -0.131 |
| CAGATTGG | -0.303 |
| CGTAGGGA | -0.0318 |
| CGATCGTA | 0.437 |
| AATACGGC | 0.291 |
